# Compounds with a hit are over-represented: about 7% of the library has one in this group of screens.
# rCAG binder: molecules binding r(CAG) RNA repeats; AID 651821; actives 1.3% (n = 370,000); r(CAG) RNA repeat, TO-PRO-1 dye displacement fluorescence; inhibition, % at 3 µM;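 active = inhibition above the plate cutoff, the mean of all test compounds on that plate plus 3 SD, cut at about 35% in these data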;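 note: 0% = DMSO alone and 100% = 100 µM mitoxantrone as full dye displacement; higher means more dye released from RNA so lower well fluorescence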
# NR3A LBD binder: NR3A (human) ligand-binding domain modulation; NR3A LBD differential scanning fluorimetry, Tm shift; 0% = protein alone, 100% = glycine-bound protein; actives 2.5% (n = 340,000); Tm shift relative to glycine control, % at 25 µM;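 active = melting temperature shift of at least 10% of the positive control shift, at one fixed dose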
# ADAM17 inh: inhibitors of human ADAM17; P78536; recombinant ADAM17, EDANS/DABCYL FRET peptide cleavage; inhibition, % at 6.95 µM; actives 0.83% (n = 370,000); AID 720648;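 active = inhibition above the mean of compounds lying between control limits plus 3 SD, set per campaign, cut at about 8.5% in these data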;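 note: 0% = DMSO-only wells as the low control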
# Target sequence (P78536 215-824 limits assumed): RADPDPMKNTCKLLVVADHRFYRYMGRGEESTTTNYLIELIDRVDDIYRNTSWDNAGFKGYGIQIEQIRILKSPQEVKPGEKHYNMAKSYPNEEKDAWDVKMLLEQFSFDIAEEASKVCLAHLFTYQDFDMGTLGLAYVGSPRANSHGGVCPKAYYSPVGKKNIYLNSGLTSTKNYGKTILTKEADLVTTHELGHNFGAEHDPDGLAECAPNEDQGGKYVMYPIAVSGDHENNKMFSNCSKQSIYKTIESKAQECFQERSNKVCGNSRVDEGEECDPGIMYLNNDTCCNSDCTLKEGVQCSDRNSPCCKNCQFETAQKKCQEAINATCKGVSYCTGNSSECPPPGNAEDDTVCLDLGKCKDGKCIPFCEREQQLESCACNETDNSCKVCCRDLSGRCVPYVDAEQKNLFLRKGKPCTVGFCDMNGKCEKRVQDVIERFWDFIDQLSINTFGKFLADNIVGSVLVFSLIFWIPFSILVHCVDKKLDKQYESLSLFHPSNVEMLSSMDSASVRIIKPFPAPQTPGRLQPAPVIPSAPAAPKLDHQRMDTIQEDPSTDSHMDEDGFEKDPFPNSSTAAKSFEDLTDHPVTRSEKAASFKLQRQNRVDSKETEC
# KLK7 zymogen act: proKLK7 (human) activation, primary screen; P49862; purified proKLK7, EDANS-DABCYL substrate fluorescence; 100% is mature enzyme control, 0% vehicle; activation, % at 7 µM; actives 0.9% (n = 370,000);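 active = activation above the mean of all tested compounds plus 3 SD, computed per campaign excluding outliers beyond control limits, cut at about 13% in these data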
# AHR activator: human AHR activation | activation, % at 5 µM | actives 2.5% (n = 320,000) | AID 2796 | AHR-responsive luciferase reporter cells, luminescence; in the data active = activation above about 47%;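 note: 0% = vehicle wells and 100% = reference agonist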
# ADAM10 inh: ADAM10 inhibition, QFRET primary screen. inhibition, % at 7 µM. AID 720582. actives 0.62% (n = 370,000). recombinant ADAM10, EDANS/DABCYL FRET peptide cleavage, 3 h. O14672;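 active = inhibition above a per-campaign cutoff equal to the mean of compounds falling between control-based bounds plus 3 SD, cut at about 20% in these data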;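 note: 0% = DMSO wells while the 100% control is not disclosed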
# rCAG binder conf: r(CAG) RNA repeat binding, confirmation. actives 70% (n = 4,300). inhibition, % at 3 µM. TO-PRO-1 dye displacement fluorescence. shares compounds with rCAG binder. AID 652065;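 active = inhibition above a per-plate cutoff, the mean inhibition of sample wells plus 3 SD, cut at about 35% in these data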;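 note: loss of TO-PRO-1 fluorescence as compound displaces dye from 1x1 AA loop RNA; 0% = DMSO only wells and 100% = 100 µM mitoxantrone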
# DNA CAG counter: counter-screen for rCAG RNA binders: DNA CAG dye complex inhibitors; shares compounds with rCAG binder; d(CAG) DNA oligo TO-PRO-1 dye displacement, fluorescence; inhibition, % at 3 µM; actives 94% (n = 4,300); AID 652068;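 active = inhibition above its plate's cutoff, the mean test-well inhibition plus 3 SD, cut at about 4.8% in these data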;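 note: 0% = DNA dye mix with DMSO and 100% = 100 µM mitoxantrone; hits displace the dye from DNA and so lower well fluorescence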
# dCAG dye DR: disrupts DNA CAG TO-PRO-1 complex in dose response. IC50, µM. DNA CAG/GTC duplex TO-PRO-1 dye displacement fluorescence. shares compounds with rCAG binder. actives 20% (n = 250); in the data active = IC50 below about 10 µM
# An asterisk follows results filed as active; / = no result shown.
SMILES,rCAG binder,NR3A LBD binder,ADAM17 inh,KLK7 zymogen act,AHR activator,ADAM10 inh,rCAG binder conf,DNA CAG counter,others
O=C(NCCN1CCC2(CC1)C(=O)NCN2c1ccccc1)c1ccc2ccccc2c1,1.9,/,-1.5,1.1,/,-1.4,/,/,
Cc1cc(/C=C2\C(=O)NC(=O)N(Cc3ccco3)C2=O)c(C)n1-c1ccc(C(=O)O)cc1,18.2,-1.3,-2.2,-0.4,-0.7,-4.4,/,/,
CN(C)c1ccc(/C=C2\C(=O)NC(=O)N(Cc3ccc(F)cc3)C2=O)cc1,11.3,4.4,-1.3,0.0,0.8,-10.2,/,/,
Cc1cc(/C=C2\C(=O)NC(=O)N(Cc3ccccc3Cl)C2=O)c(C)n1-c1ccc(C(=O)O)cc1,38.6*,2.9,0.0,0.0,-1.4,-9.2,58.8*,18.0*,
COc1ccc(C2CC(c3c(O)n(CCc4ccccc4)c(=O)[nH]c3=O)=NN2)cc1OC (stereo not given),41.9*,-1.7,-1.2,0.0,-1.1,1.0,25.3,8.0*,
Brc1ccc2c(c1)-n1nncc1CNC2,1.6,/,-1.6,0.9,/,-7.0,/,/,
Cc1cc(C=C2C(=O)NC(=S)NC2=O)c(C)n1C1CCCC1,34.8*,2.2,0.5,-0.6,17.5,-3.2,23.2,9.6*,
COc1ccc(CCn2c(O)c(C=NCc3cccnc3)c(=O)[nH]c2=O)cc1OC,-8.7,0.7,-2.4,-0.8,3.8,-2.9,/,/,
Cc1ccc(-n2c(C)cc(/C=C3/C(=O)NC(=O)N(Cc4ccco4)C3=O)c2C)cc1,15.6,-1.9,-0.6,-0.7,0.3,8.6,/,/,
CN1C(=O)C(=Cc2ccc(Sc3ccccc3)o2)C(=O)N(C)C1=S,54.3*,-2.1,-4.3,0.5,14.7,-4.6,58.2*,21.4*,
CC(=O)N1CCN(c2ccc([N+](=O)[O-])cc2C=C2C(=O)NC(=O)NC2=O)CC1,35.6*,1.6,1.4,-0.1,-2.6,3.8,3.0,3.5,
CC[C@@H](C(=O)[C@@H](C)[C@@H](O)[C@H](C)CCc1ccc(C)c(O)c1C(=O)O)[C@H]1O[C@](CC)([C@H]2CC[C@](O)(CC)[C@H](C)O2)C[C@@H]1C,57.8*,-13.4,-2.1,0.5,-4.2,1.2,60.2*,12.3*,dCAG dye DR=>29.9
Cc1ccc(OCCn2cccc2/C=C2/C(=O)NC(=O)N(Cc3ccco3)C2=O)cc1,36.5*,-9.8,-1.8,0.5,10.0,-2.1,13.7,8.7*,
COC1CC=C2CCN3CCC4=C(CC(=O)OC4)C23C1 (stereo not given),2.4,/,-1.6,0.8,/,-0.3,/,/,
COc1ccc(/C=C2/C(=O)NC(=O)N(Cc3ccco3)C2=O)cc1,/,/,/,/,-0.3,/,/,/,
COc1ccc(OC)c(N2C(=O)NC(=O)/C(=C/c3ccc([N+](=O)[O-])s3)C2=O)c1,78.8*,-6.0,-6.4,0.9,1.8,1.3,72.9*,37.6*,
Cn1cccc1/C=C1\C(=O)NC(=O)N(Cc2ccco2)C1=O,40.2*,0.6,-2.3,-0.4,/,-4.6,8.8,2.9,
CN(C)C1C(=O)C(C(N)=O)=C(O)C2(O)C(=O)C3=C(O)c4c(O)cccc4C(C)(O)C3C(O)C12 (stereo not given),73.0*,-0.9,-2.8,-3.7,-2.8,-2.4,22.5,9.1*,
CC(=O)C1=C(C)OC2=C(C(=O)CCC2)[C@@]12C(=O)N(C)c1ccccc12,1.4,/,-1.1,0.2,/,-3.0,/,/,
O=C1NC(=O)N(Cc2ccc(F)cc2)C(=O)/C1=C\c1ccoc1,48.2*,2.0,1.4,-0.8,-1.7,5.1,37.8*,11.4*,
CCN1CCN(c2ccc([N+](=O)[O-])cc2C=C2C(=O)NC(=O)NC2=O)CC1,-0.1,-3.2,-3.8,0.1,1.4,-13.9,/,/,
Clc1cc(Cl)cc(CN2Cc3ccccc3-n3nncc3C2)c1,-1.8,/,0.4,0.1,/,3.9,/,/,
